Assay [1] concerns the target Progesterone receptor (Homo sapiens) (UniProt P06401). The assay can be described thus: qHTS assay to identify small molecule agonists of the progesterone receptor (PR) signaling pathway (AID 1346784; calls by dose curve; note: nearly all actives have a fitted effect of over 30% in size). Summed up:
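Compounds were tested for PR agonism in HEK 293T cells bearing a beta-lactamase gene under UAS control. Treatment lasted 16 hr at 37C; signal came from fluorescence of a FRET substrate.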
Background: Quantitative high-throughput screening tests each substance at several concentrations.

The target is the same in assay [2]. The assay can be described thus: qHTS assay to identify small molecule antagonists of the progesterone receptor (PR) signaling pathway (AID 1346795; active = well fitted inhibition curve with a large enough effect in the signal ratio in the repeat runs, not every such curve was filed as active; the % refers to the signal ratio). Summed up: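 In HEK293T cells bearing the PR-UAS-bla reporter, compound effects on promegestone-driven (1 nM) beta-lactamase expression are assessed after 16 hr using a fluorescent FRET substrate incubated 2 hr at room temperature.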

The nature of assay [3]: qHTS assay to identify small molecule antagonists of the progesterone receptor (PR) signaling pathway - cell viability counter screen (AID 1346798). For activity change, negative = cytotoxicity: series mostly up to about 92 µM. Note: nearly all actives have a fitted effect of over 50% in size. Note: potency is the fitted concentration of half-maximal effect. Summed up: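 Following a 4 hr attachment, PR-UAS-bla HEK293T cells in charcoal-stripped FBS medium were exposed to compounds with R5020 for 16 hr; CellTiter-Glo was added and luminescence read after 30 min at room temperature.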

A short description of assay [4]: qHTS assay to identify small molecule agonists of the progesterone receptor (PR) signaling pathway - cell viability counter screen (AID 1346799; calls by dose curve; note: nearly all actives have a fitted effect of over 45% in size; note: potency is the fitted concentration of half-maximal effect). Summed up: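 Here, 3,000 PR-UAS-bla HEK293T cells per well were treated with compounds for 16 hr after a 6 hr preincubation at 37C and 5% CO2; cell viability is the CellTiter-Glo luminescence signal.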
Assay [5] is described as follows: qHTS assay to identify small molecule agonists of the TGF-beta/Smad signaling pathway - cell viability counter screen (AID 1346829). Note: top concentration of the series differs between compounds; nearly all actives have a fitted effect of over 45% in size. Summed up:
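In parallel with the Smad reporter read, viability of HEK 293T cells stably carrying SBE-bla is quantified by ATP luminescence following 5 hr compound treatment.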

A short description of assay [6]: qHTS assay to identify small molecule agonists of the TGF-beta/Smad signaling pathway (AID 1346859; active = well fitted activation curve with a large enough effect in the signal ratio in the repeat runs, not every such curve was filed as active; the % refers to the signal ratio; note: series mostly up to about 77 µM). Summed up: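 Each well held 4,000 SBE-bla HEK 293T cells incubated overnight before compound addition; 5 hr later the cleavable FRET substrate went on for 2 hr at room temperature, and fluorescence was read at two emissions.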
In assay [7] the target is Thyrotropin-releasing hormone receptor (Homo sapiens) (UniProt P34981). Kind of assay: qHTS assay to identify small molecule antagonists of the thyrotropin-releasing hormone receptor (TRHR) signaling pathway (AID 1346877; active = well fitted inhibition curve with a large enough effect in the repeat runs, not every such curve was filed as active; note: series mostly up to about 51 µM). In short, it runs like this: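 Antagonism is measured as suppression of the calcium response to 1 nM TRH in TRHR-HEK293 cells that have been dye-loaded for 2 h at 37 °C after overnight plating. Each compound is tested at 15 concentrations in triplicate.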

The target is the same in assay [8]. The assay can be described thus: qHTS assay to identify small molecule agonists of the thyrotropin-releasing hormone receptor (TRHR) signaling pathway (AID 1346891; calls by dose curve; note: series mostly up to about 58 µM). Summed up:
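Screening of agonists relied on calcium signalling in HEK293 cells expressing human TRHR: dye loading 2 h at 37 °C preceded compound addition and a 3-min fluorescence time course.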

A short description of assay [9]: Human pregnane X receptor (PXR) small molecule agonists, qHTS cell viability counter screen (AID 1346977). Note: nearly all actives have a fitted effect of over 50% in size. Summed up:
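Tox21 qHTS format; PXR-Luc HepG2, 2,000/well, charcoal-stripped FBS 5%. Cpd exposure 24hr. Read: CellTiter-Fluor fluorescence, multiplexed with luciferase.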

A short description of assay [10]: Caspase-3/7 induction in HepG2 cells by small molecules, qHTS assay (AID 1346978). Note: nearly all actives have a fitted effect of over 15% in size. In short, it runs like this: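 Wild-type HepG2 cells (2,000/well) were settled 5 h at 37 C, 5% CO2, then exposed to compounds in DMSO for 17 h. Caspase-3/7 activity was read by luminescence 30 min after adding Caspase-Glo 3/7 reagent at room temperature.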
A short description of assay [11]: Caspase-3/7 induction in CHO-K1 cells by small molecules, qHTS cell viability counter screen (AID 1346979). Note: nearly all actives have a fitted effect of over 35% in size. In short, it runs like this: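 CellTiter-Fluor viability check, qHTS format: wild-type CHO-K1, 16hr compound treatment, 1hr reagent incubation, fluorescence read.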
Assay [12] in a line: Caspase-3/7 induction in CHO-K1 cells by small molecules, qHTS assay (AID 1346980). Note: nearly all actives have a fitted effect of over 15% in size. In short, it runs like this:
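Wild-type cells were seeded at 1,500 per well and settled 5 hr at 37 C, 5% CO2, then exposed to DMSO-dissolved compounds for 17 hr. Caspase-Glo 3/7 reagent was added, and luminescence was read after 30min at room temperature.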

Assay [13] in a line: Caspase-3/7 induction in HepG2 cells by small molecules, qHTS cell viability counter screen (AID 1346981). For activity change, negative = cytotoxicity: series mostly up to about 92 µM. Note: nearly all actives have a fitted effect of over 30% in size. Note: potency is the fitted concentration of half-maximal effect. Summed up:
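Cell viability is measured as a cytotoxicity counter screen alongside the Caspase-Glo 3/7 readout in identical wells. Wild-type HepG2 cells are treated with test compounds for 16 hr at 37 C before CellTiter-Fluor addition and a 1-hr incubation.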

Assay [14] has as its target Nuclear receptor subfamily 1 group I member 2 (Homo sapiens) (UniProt O75469). The assay can be described thus: Human pregnane X receptor (PXR) small molecule agonists, qHTS assay (AID 1346982). Note: nearly all actives have a fitted effect of over 35% in size. Note: potency is the fitted concentration of half-maximal effect. Summed up: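 Cells: HepG2 stably carrying PXR-Luc. Medium held 5% charcoal-stripped FBS. Compounds in DMSO added after 5 hr plating, incubated 24 hr, then luminescence quantified with ONE-Glo.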

Assay [15] addresses Nuclear receptor subfamily 1 group I member 2 (Rattus norvegicus) (UniProt Q9R1A7). The assay can be described thus: Rat pregnane X receptor (rPXR) activation by small molecules, qHTS assay (AID 1346983). Note: nearly all actives have a fitted effect of over 20% in size. The following applies: rPXR luciferase reporter cells, One-Glo luminescence, 24 h; active compounds read high. In short, it runs like this:
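Cell-based rPXR luciferase reporter assay, 2,000 cells per well, rested 5hr at 37 C before compound addition in DMSO, then 24 hr at 37 C. One-Glo reagent was added and luminescence read after 30 min at room temperature.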

The target in assay [16] is Nuclear receptor subfamily 1 group I member 2 (Homo sapiens) (UniProt O75469). Kind of assay: CYP3A4 induction through human pregnane X receptor (PXR) by small molecules, qHTS assay (AID 1346984). Note: nearly all actives have a fitted effect of over 40% in size. In short, it runs like this: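 Quantitative HTS in DPX-2 cells, i.e. HepG2 transfected with PXR response element and CYP3A4-promoter luciferase. Compounds in DMSO incubated 24hr at 37C; then P450-Glo CYP3A4 substrate, 3uM final, 3hr; One-Glo luminescence.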

For assay [17] the target is unchanged. The assay can be described thus: Human pregnane X receptor (PXR) activation by small molecules, qHTS assay (AID 1346985). Note: nearly all actives have a fitted effect of over 40% in size. Note: potency is the fitted concentration of half-maximal effect. In short, it runs like this:
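DPX-2 cells (HepG2 co-transfected with a PXR response element and a CYP3A4-promoter luciferase construct) were seeded at 2,000 per well, rested 5 hr at 37C, then exposed to DMSO-dissolved compounds for 24 hr. Activation was read as luciferase luminescence.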

Assay [18] addresses Cytochrome P450 2C19 (Homo sapiens) (UniProt P33261). Kind of assay: Cytochrome P450 Family 2 Subfamily C Member 19 (CYP2C19) small molecule antagonists: luciferase reporter qHTS assay (AID 1671197). For activity change, negative = inhibition: series mostly up to about 120 µM. Note: nearly all actives have a fitted effect of over 65% in size. Note: potency is the fitted concentration of half-maximal effect. In short, it runs like this: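 Compounds were tested on CYP2C19 activity via proluciferin conversion to luciferin. The 37C, 1 h reaction followed NADPH addition; detection reagent stopped it.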
(In general: In a reporter assay the amount or activity of a reporter protein is the signal.)

Assay [19] in a line: qHTS assay to identify small molecule antagonists of the TGF-beta/Smad signaling pathway - cell viability counter screen (AID 1346824). Note: nearly all actives have a fitted effect of over 50% in size. In short, it runs like this:
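SBE-bla HEK 293T cells were plated overnight at 37 C, then given compounds in DMSO plus TGF-beta1 (added as 0.25 ng/mL solution) for 5 hr. After the bla read, CellTiter-Glo was added to the same wells and luminescence read after 30 min at room temperature.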

The target in assay [20] is Cytochrome P450 2D6 (Homo sapiens) (UniProt P10635). Kind of assay: Cytochrome P450 Family 2 Subfamily D Member 6 (CYP2D6) small molecule antagonists: luciferase reporter qHTS assay (AID 1671196). For activity change, negative = inhibition: series mostly up to about 120 µM. Note: nearly all actives have a fitted effect of over 50% in size. Note: potency is the fitted concentration of half-maximal effect. Summed up:
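Enzyme and proluciferin substrate were first combined with test chemical for 10 min at room temperature. Adding NADPH regeneration solution started a 1 h reaction, stopped with luciferin detection reagent and read by luminescence 20 min later.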

Structures are written as SMILES. A number with no mark means an inactive call. Inconclusive results are not listed. Active and inactive are the calls of the source. Unless noted, calls come from the whole dose curve; as a rule, active = well fitted curve in the direction sought with a large enough effect in the repeat runs; inconclusive = weak or mixed curves; inactive = no such curve, though single readings can be large; an effect the other way counts as inactive or inconclusive.
% is set by controls: 0 for no effect and ±100 for the full control effect.

Chain of Progesterone receptor (Homo sapiens) (P06401 whole entry, looked up): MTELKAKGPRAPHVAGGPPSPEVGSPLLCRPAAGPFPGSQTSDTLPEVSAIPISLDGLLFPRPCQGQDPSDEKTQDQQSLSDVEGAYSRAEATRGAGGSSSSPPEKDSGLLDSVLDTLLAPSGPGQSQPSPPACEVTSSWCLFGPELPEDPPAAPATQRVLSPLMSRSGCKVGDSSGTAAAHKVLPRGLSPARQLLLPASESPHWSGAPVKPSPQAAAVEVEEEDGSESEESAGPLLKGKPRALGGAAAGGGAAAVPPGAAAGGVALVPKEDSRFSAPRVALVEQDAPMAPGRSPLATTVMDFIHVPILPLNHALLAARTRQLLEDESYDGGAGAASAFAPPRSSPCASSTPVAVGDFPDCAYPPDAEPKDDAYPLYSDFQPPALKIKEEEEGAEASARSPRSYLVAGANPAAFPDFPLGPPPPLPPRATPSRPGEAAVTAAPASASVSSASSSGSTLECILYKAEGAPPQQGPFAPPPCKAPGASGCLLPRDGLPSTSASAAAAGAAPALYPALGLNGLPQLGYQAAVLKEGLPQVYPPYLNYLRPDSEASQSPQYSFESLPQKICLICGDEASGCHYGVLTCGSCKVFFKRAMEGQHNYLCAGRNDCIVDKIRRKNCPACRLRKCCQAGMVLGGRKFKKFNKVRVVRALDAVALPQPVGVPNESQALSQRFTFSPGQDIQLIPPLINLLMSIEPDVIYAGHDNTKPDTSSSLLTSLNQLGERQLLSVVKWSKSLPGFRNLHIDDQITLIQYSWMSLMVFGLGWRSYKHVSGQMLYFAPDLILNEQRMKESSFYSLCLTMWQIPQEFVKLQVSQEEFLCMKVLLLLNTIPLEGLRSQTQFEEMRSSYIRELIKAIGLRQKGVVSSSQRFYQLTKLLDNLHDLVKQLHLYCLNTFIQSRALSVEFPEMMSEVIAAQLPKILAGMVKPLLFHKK
Chain of Nuclear receptor subfamily 1 group I member 2 (Homo sapiens) (O75469 whole entry, looked up): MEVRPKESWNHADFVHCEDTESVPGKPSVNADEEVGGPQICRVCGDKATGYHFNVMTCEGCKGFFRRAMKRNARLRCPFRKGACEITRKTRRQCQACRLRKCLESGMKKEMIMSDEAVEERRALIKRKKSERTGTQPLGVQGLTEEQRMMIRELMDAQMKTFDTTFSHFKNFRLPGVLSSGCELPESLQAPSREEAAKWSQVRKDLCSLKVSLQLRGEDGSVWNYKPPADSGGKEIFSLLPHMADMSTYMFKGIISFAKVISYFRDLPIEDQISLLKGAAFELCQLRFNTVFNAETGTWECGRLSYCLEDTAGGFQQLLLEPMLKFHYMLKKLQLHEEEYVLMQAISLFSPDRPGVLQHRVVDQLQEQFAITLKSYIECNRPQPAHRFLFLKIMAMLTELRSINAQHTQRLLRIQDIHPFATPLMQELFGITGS
Chain of Nuclear receptor subfamily 1 group I member 2 (Rattus norvegicus) (Q9R1A7 whole entry, looked up): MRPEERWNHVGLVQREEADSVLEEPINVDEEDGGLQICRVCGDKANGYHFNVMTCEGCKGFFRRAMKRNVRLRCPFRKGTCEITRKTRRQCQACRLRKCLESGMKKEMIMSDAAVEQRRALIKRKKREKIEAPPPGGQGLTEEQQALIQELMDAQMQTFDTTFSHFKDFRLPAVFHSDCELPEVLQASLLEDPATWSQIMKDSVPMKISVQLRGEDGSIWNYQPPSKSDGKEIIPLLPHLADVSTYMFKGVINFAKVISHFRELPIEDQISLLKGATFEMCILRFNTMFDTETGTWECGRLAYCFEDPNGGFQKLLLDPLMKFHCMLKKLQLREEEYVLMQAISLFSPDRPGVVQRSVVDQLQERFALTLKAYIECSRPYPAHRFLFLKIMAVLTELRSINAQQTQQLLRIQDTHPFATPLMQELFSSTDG
Chain of Cytochrome P450 2C19 (Homo sapiens) (P33261 whole entry, looked up): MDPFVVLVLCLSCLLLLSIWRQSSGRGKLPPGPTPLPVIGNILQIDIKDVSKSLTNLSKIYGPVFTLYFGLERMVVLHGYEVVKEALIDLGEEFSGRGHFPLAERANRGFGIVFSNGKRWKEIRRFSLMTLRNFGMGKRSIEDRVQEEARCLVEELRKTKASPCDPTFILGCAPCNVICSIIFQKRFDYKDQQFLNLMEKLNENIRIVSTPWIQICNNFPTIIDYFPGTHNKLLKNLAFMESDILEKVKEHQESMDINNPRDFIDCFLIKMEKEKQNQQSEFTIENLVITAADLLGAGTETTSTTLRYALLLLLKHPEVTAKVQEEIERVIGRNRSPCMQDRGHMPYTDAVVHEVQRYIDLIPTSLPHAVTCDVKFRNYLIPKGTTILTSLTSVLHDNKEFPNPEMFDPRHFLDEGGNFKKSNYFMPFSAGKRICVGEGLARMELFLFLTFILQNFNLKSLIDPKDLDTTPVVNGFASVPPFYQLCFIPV
Chain of Thyrotropin-releasing hormone receptor (Homo sapiens) (P34981 whole entry, looked up): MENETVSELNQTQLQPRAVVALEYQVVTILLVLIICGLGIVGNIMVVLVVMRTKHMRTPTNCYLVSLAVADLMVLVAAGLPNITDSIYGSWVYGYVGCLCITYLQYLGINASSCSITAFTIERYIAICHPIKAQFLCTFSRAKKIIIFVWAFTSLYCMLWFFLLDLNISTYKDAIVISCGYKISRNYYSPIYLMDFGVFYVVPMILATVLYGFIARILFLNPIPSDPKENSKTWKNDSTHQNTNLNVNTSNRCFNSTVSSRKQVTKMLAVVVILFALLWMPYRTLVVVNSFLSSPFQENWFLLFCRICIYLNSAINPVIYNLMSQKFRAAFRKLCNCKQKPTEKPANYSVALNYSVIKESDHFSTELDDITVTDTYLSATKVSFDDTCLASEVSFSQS
Chain of Cytochrome P450 2D6 (Homo sapiens) (P10635 whole entry, looked up): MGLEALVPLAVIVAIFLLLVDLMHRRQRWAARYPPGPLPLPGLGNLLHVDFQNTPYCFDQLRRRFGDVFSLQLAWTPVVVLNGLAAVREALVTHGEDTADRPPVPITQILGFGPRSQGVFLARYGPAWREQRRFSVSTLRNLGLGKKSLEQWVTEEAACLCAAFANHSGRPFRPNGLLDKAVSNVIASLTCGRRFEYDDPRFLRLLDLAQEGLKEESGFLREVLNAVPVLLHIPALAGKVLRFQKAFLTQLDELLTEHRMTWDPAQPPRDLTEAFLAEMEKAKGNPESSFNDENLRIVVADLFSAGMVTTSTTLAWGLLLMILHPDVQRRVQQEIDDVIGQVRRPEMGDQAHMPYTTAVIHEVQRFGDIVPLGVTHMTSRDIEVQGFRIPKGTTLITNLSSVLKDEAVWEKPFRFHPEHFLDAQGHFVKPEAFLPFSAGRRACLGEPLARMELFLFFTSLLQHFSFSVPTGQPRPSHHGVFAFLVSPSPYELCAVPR

Regarding `NCCN1CCOCC1`, the Potency result in assay [1], in assay [2], in assay [3], in assay [4], in assay [9] and in assay [10] was “inactive” each time. Also, the Potency entry in assay [11] and in assay [13] was “inactive” in each case. The compound was classed as inactive in assay [5], in [6], in [7], in assay [8] and in assay [12].
As to `O=C(CS(=O)Cc1ccco1)NC/C=C\COc1cc(CN2CCCCC2)ccn1` (configuration not stated), the Potency entry in [1], in assay [2], in [3], in assay [4], in assay [9] and in assay [10] was “inactive” in each case. Also, the Potency result in assay [13], in [14], in assay [16], in assay [17] and in [18] was “inactive” each time. Also, the outcome in assay [5], in assay [6], in assay [7] and in assay [12] was inactive. In addition, the max activation in assay [15] is -0.727%.
With `C=C(C)C(=O)OCc1ccccc1`, the Potency entry in assay [1], in assay [2], in assay [9], in assay [10], in [11] and in assay [13] was “inactive” throughout. The Potency result in assay [14] was “inactive”. In addition, the Potency in [3] is 30.6 µM (active); in assay [4], 48.6 µM (active). The result in assay [19], in [5] and in [12] was inactive.
In the case of `CC(C)(C)c1cc(CCC(=O)NN)cc(C(C)(C)C)c1O`, the Potency entry in assay [1], in assay [2], in assay [3], in assay [4], in [9] and in assay [10] was “inactive” each time. Moreover, the Potency entry in [11] and in assay [13] was “inactive” throughout. Moreover, the outcome in [5], in assay [6], in assay [7], in [8] and in [12] was inactive. In addition, the Potency in [14] was 34.4 µM (active); in assay [18], 6.33 µM (active).
Turning to `COc1ccc2c(c1OC)C(=O)O[C@@H]2[C@H]1c2c(cc3c(c2OC)OCO3)CCN1C`, the Potency entry in assay [1], in assay [2], in assay [3], in assay [4], in assay [10] and in [16] was “inactive” in each case. For the same compound, the result in [5], in assay [6], in assay [7], in assay [8] and in assay [12] was inactive. For the same compound, the Potency in assay [13] was 15 µM (active); in assay [14] it was 11.9 µM (active); in assay [17], 22.4 µM (active); in assay [20], 11 µM (active); in assay [18], 1.38 µM (active). Moreover, the max activation in assay [15] is 8.04%.
As to `CC(C(=O)O)c1ccc2c(c1)CC(=O)c1ccccc1S2` (configuration not stated), the Potency entry in assay [1], in assay [2], in [3], in [4], in [9] and in assay [10] was “inactive” in each case. The Potency entry in [13], in assay [20] and in [18] was “inactive” in each case. In addition, the compound was called inactive in assay [19], in assay [5] and in assay [12].
As to `NS(=O)(=O)c1ccc(NC(=O)CCC(=O)O)cc1`, the Potency entry in assay [1], in [2], in assay [3], in [4], in [9] and in assay [10] was “inactive” throughout. Besides, the Potency result in assay [11], in assay [13], in assay [14], in assay [16], in assay [17] and in [18] was “inactive” each time. The compound was called inactive in [5], in assay [6] and in assay [12]. Moreover, in assay [15], the max activation is -2.26%.
For the compound `Cc1nc2n(c(=O)c1CCN1CCC(c3noc4cc(F)ccc34)CC1)CCC[C@H]2O`, the activation was -1.98% [at 19 µM] in assay [1], 0.469% [at 15.8 µM] in assay [6], -0.0294% [at 11.8 µM] in assay [8] and 13.9% [at 19 µM] in [14]. The activity change, negative = inhibition was 1.27% [at 18.9 µM] in assay [2] and 18.1% [at 23.6 µM] in [18]. In addition, the activity change, negative = cytotoxicity in assay [3] was -12.9% [at 18.9 µM]; in assay [4], -13.8% [at 19 µM]; in [5], -1.25% [at 15.8 µM]; in assay [9] it was -2.46% [at 19 µM]; in assay [11], 8.49% [at 19 µM]; in assay [13] it was 0.92% [at 19 µM]. Besides, the activity, negative = inhibition in assay [7] is -5.29% [at 10.5 µM]. Also, the caspase activation in assay [10] is 0.536% [at 19 µM]. For the same compound, the caspase-3/7 activation in [12] is 0.349% [at 19 µM]. In addition, the Potency in [20] is 6.01 µM (active).

The values above are taken from PubChem BioAssay (Tox21).
